Compound activity deposited in PubChem BioAssay by Center for Chemical Genomics, University of Michigan.
Dicer processing = blocks human Dicer maturation of pre-miR-21. cat-ELCCA pre-miR-21 Dicer processing, chemiluminescence; stronger effect = higher value. 47,000 compounds, 6% hits. z-score at 25 µM; in the data active means z-score above about 3, passing the limit was not always enough;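 further: plate controls were vehicle for no effect and no enzyme for full effect; higher signal means more uncleaved substrate so more Dicer inhibition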
Starred values were filed as active, the others as inactive. The full list was thinned out, with hits kept by preference.

SMILES	Dicer processing
CCCCOC(=O)Nc1nc2ccc(C)cc2s1	2.34
Cc1ccc(-c2nc3ncccc3o2)cc1N	-0.93
CN(C)/C=N/NS(=O)(=O)c1ccccc1	-0.67
Cn1ncc2c(N/N=C/c3ccc(Cl)cc3)ncnc21	1.25
O=C(Cc1ccccc1)N(c1ccc2oc(=O)sc2c1)S(=O)(=O)c1cccs1	5.4*
COc1ccc(C2C(C(=O)c3ccco3)=C(O)C(=O)N2c2nnc(C)s2)cc1OC (stereo unspecified)	0.56
Fc1ccc(CSc2nnnn2-c2cccc(Cl)c2)cc1	0.46
O=C(Nc1cc(-c2nc3cc(Cl)ccc3o2)ccc1Cl)c1ccco1	1.25
CCOC(=O)c1c(NC(=O)c2cc3ccccc3c(=O)o2)sc(C)c1C	0
CCc1[nH]c(=O)cc2cc(OC)c(OC)cc12	-5.7
Cc1ccc(S(=O)(=O)Nc2ccc3ccccc3n2)cc1	-0.27
COc1ccc2[nH]c(C(=O)O)cc2c1	0.75
CCCN1C(=O)C(O)(CC(=O)c2ccncc2)c2ccccc21 (stereo unspecified)	-0.27
Cc1cc(C)nc(-n2ncc3c2CC(c2ccco2)CC3=O)n1 (stereo unspecified)	0.99
COc1ccc2c(c1)CCC(/C=N/O)=C2Cl	-0.03
Cc1cc(C)nc(N2CCN(C(=O)CSc3nc4ccccc4nc3N3CCOCC3)CC2)n1	1.18
O=C(Nc1ccccc1)N1CCCc2ccccc21	3.16*
COC(=O)C1=C(C)NC2=C(C(=O)CC(c3ccccc3)C2)C1c1ccc(OC(C)=O)c(OC)c1 (stereo unspecified)	-5.6
COC(=O)/C(C#N)=C/c1ccc(C(F)(F)F)cc1	7.65
FC(F)(F)C1=CC(c2ccccc2)=NCCN1	3.08*
COc1ccc(NC(=O)N=S2CCN(S(=O)(=O)c3ccc(Cl)cc3)CC2)cc1	-0.71
Cc1cc(C)c(S(=O)(=O)N(C(=O)c2ccncc2)c2ccc3oc(=O)sc3c2)cc1C	4.98*
C=CCN1C(=O)C2(/C(=C(/O)c3ccc(OC)cc3)C(=O)C(=O)N2CCCN(C)C)c2ccccc21 (stereo unspecified)	3.62*
CCOC(=O)/C(=C(/C)Nc1ccc(F)cc1)C1CC(=O)N(c2ccc(OC)cc2)C1=O (stereo unspecified)	0.02
Cc1nn(C)c2[nH]c(C(F)(F)F)cc(=O)c12	1.11
SMILES	Dicer processing
CCN(Cc1c(C(=O)O)nnn1-c1nonc1N)c1ccccc1	2.64
Cc1ccc(OCCOc2ccc(Oc3nc(N(C)C)nc(N(C)C)n3)nn2)cc1	0.41
O=C(COc1ncnc2cc(Cl)ccc12)c1ccc(F)cc1	1.19
Clc1ccc(Cn2nnc(N3CCCCC3)n2)cc1	14.5
O=C1NC(Cc2ccccc2)C(=O)N1c1ccccc1 (stereo unspecified)	-0.22
COc1ccc(C2CC(=O)C3=C(C2)NC(C)=C(C#N)C3c2ccc(Br)cc2)cc1 (stereo unspecified)	0.83
O=C(Nc1cccc2cccnc12)c1ccco1	-2.82
CN(C)c1ccc(C2NC(C(=O)O)Cc3c2[nH]c2ccccc32)cc1 (stereo unspecified)	6.97
c1csc(CNc2nc3ccccc3n2CCN2CCCCC2)c1	-0.42
Cc1ccc(C2Nn3c(C)nnc3SC2C(=O)NCc2ccco2)cc1 (stereo unspecified)	-0.3
NC(=O)C1CCN(C(=O)/C=C/C(=O)O)CC1	0.65
O=C(CSc1nc(-c2ccco2)cc(C(F)(F)F)n1)Nc1ccc(-n2cccc2)c(Cl)c1	-0.31
O=C1CC(Sc2cccs2)C(=O)N1c1ccc(F)cc1 (stereo unspecified)	-6.23
Oc1ccccc1C1=NN2C(C1)c1ccccc1OC2c1ccncc1 (stereo unspecified)	1.91
COC(=O)C1=C(C)Nc2c(c(=O)n(C)c(=O)n2C)C1c1ccc(Br)cc1 (stereo unspecified)	3.4*
COc1cccc(C2CC(c3ccccc3)=NN2C(=O)CCCC(=O)O)c1OC (stereo unspecified)	0.83
Cc1cc(C)n2c(SCC(=O)O)nnc2n1	-0.62
COc1ccc(OC)c(Sc2ccc(Cl)cc2[N+](=O)[O-])c1	0.07
Cc1c(C(=O)O)nnn1-c1ccccc1Oc1ccc(Cl)cc1Cl	0.39
CSc1nnc(SCc2nc(-c3ccc([N+](=O)[O-])cc3)cs2)s1	0.44
Cc1ccc(C2Nn3c(C)nnc3SC2C(=O)Nc2ccc(Br)cc2C)cc1 (stereo unspecified)	1.34
CNC(=O)Sc1ccccc1Cl	-1.45
COCCCN1C(=O)C(=O)/C(=C(\O)c2ccccc2)C12C(=O)N(C)c1ccccc12 (stereo unspecified)	3.9*
Cc1cccc(/C=C2\SC(=S)N(/N=C/c3ccc(Cl)cc3Cl)C2=O)c1	-1.35
COC(=O)c1ccc(C2C(C(=O)OCCc3ccccc3)=C(C)NC3=C2C(=O)CCC3)cc1 (stereo unspecified)	-0.59
SMILES	Dicer processing
CSc1ccc(C2CC(=O)Nc3nc(N)[nH]c(=O)c32)cc1 (stereo unspecified)	-0.23
COc1cccc2c1OC(CC(C)C)N1N=C(c3ccccc3O)CC21 (stereo unspecified)	8.32*
CCCCN1CN=C(Nc2nc(C)c3cc(OCC)ccc3n2)NC1	1.2
CCCCCCCCC(=O)Nc1nc2c(s1)CCc1ccccc1-2	-0.72
O=c1[nH]nc(Sc2ncc([N+](=O)[O-])s2)n1-c1ccc(OCc2ccccc2)cc1	-0.84
CCCOCC1CC2(CC(C)(c3csc(Nc4ccc(C)cc4)n3)OC2=O)C(=O)O1 (stereo unspecified)	1.3
O=[N+]([O-])C1=Cc2cc(Cl)ccc2OC1c1c(Cl)cccc1Cl (stereo unspecified)	2.31
CCOC(=O)C1=C(C)Nc2nc3ccccc3n2C1c1ccccc1F (stereo unspecified)	0.74
COc1ccc(C(=O)/C(C#N)=C/NC2CCN(Cc3ccccc3)CC2)cc1	0.07
O=C(Nc1ccc2oc(-c3ccccc3F)nc2c1)c1ccc([N+](=O)[O-])o1	32.1
COc1cccc(OCC(O)CNC(C)(C)CC(C)(C)C)c1 (stereo unspecified)	-0.04
O=C(NNC(=NS(=O)(=O)c1ccccc1)NNC(=O)c1cccc(Cl)c1)c1cccc(Cl)c1	3.11*
NS(=O)(=O)c1ccc(CCNS(=O)(=O)c2ccc(Cl)cc2)cc1	3.36*
OCC1OC(Nc2ccc(Cl)cc2)C(O)C(O)C1O (stereo unspecified)	3.36*
CCOC(=O)NC(=S)NCCCN1CC(C)OC(C)C1 (stereo unspecified)	-2
CSc1nc(SC)c(C#N)c(-c2cccs2)n1	-0.55
CC(C1CC1)N(C(=O)c1ccccc1)c1ccccc1 (stereo unspecified)	-1.69
Nc1c(C(=O)Nc2ccccc2)sc2nc3c(c(-c4cccnc4)c12)CCC3	3.8
Cc1ccc(S(=O)(=O)N(C(=O)c2ccncc2)c2ccc3oc(=O)sc3c2)c(C)c1	7.67*
COc1ccc(/C(O)=C2/C(=O)C(=O)N(CCc3ccccc3)C2c2ccc(OC)cc2)cc1 (stereo unspecified)	-0.72
CSc1nc(-c2ccco2)nn1C(=O)c1ccc(C)cc1	3.21*
Nc1nc(-c2csc3ccccc23)cs1	3.26*
COC(=O)c1cc(OC)c(OC)c(OC)c1N=C/C(C(C)=O)=C(\C)O	-0.53
COc1ccc(Br)c(C(=O)/C(C#N)=C/c2cccs2)c1	0.78
CCCN1C2=C(C(=O)CC(C)(C)C2)C(c2ccc(O)cc2)C2=C1CC(C)(C)CC2=O	-0.32
COc1ccc(OCc2nnc3n2N=C(c2ccc(C)cc2)CS3)cc1	1.64
Cc1cccc(NC(=O)NC(=O)c2ccc(C(C)(C)C)s2)n1	1.14
Cn1c(=O)[nH]c(=O)c2c1nc(NCc1ccccc1)n2CC(O)COc1cccc2ccccc12 (stereo unspecified)	1.35
COc1c(Br)cc(-c2noc(CSc3ccccc3)n2)cc1Br	0.97
